Assay results reported in PubChem BioAssay (EPA / NIEHS).
More than one record can exist for a structure, and the calls need not agree. Calls of active or inactive are those of the source. The calls were made as follows: active = hit-call score of the fitted dose curve at least 0.9, where 1 is the maximum; inactive = score below 0.9.

Assays:
[1] = ATG_CRE_CIS: Attagene CIS-FACTORIAL HepG2 Assay for human cAMP Responsive Element (CRE) binding protein 3 (AID 2282926); conditions: HepG2 CRE cis-reporter, Attagene multiplexed mRNA; actives raise or lower the signal
Procedure, shortened: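 Assay format: transient reporter transfection of HepG2, 24 h treatment, total RNA isolation with DNase I step. Reporter abundance read by fluorescence after PCR and capillary separation; DMSO-normalised gain or loss fitting.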

[2] = molecular target: CCAAT/enhancer-binding protein beta (Homo sapiens) (UniProt P17676); test: ATG_C_EBP_CIS: Attagene CIS-FACTORIAL HepG2 Assay for human CCAAT/Enhancer Binding Protein (C/EBP) beta (AID 2282927); conditions: HepG2 Attagene cis-factorial transcription factor reporter; actives raise or lower the signal
Chain of CCAAT/enhancer-binding protein beta (Homo sapiens) (P17676 whole entry, looked up): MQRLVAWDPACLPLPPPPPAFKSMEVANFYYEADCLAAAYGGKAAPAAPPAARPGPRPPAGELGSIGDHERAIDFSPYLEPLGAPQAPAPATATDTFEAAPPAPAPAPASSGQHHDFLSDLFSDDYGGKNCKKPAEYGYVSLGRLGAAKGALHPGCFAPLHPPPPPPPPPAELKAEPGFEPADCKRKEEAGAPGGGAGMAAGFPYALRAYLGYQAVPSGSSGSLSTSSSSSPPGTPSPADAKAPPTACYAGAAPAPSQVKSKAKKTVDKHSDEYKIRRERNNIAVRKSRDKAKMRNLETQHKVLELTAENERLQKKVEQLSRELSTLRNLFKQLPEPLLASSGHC
Procedure, shortened: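 HepG2 transiently transfected with multiplexed reporter units under cis-regulatory promoters reporting endogenous C/EBPb activity. After 24 h exposure, reporter mRNA assayed by RT-PCR, fluorescent labelling, HpaI digestion and capillary electrophoresis; bidirectional fitting versus DMSO.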

[3] = ATG_CMV_CIS: Attagene CIS-FACTORIAL HepG2 Assay for human CMV (Internal Marker) (AID 2282928); conditions: HepG2 CMV promoter reporter, transcription factor profiling; actives raise or lower the signal;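 also: endpoint acts as a background internal control marker rather than a target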
Procedure, shortened: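 Readout: fluorescent reporter cDNA fragments separated by capillary electrophoresis after RT-PCR and HpaI cut. Cells: HepG2 carrying transfected cis-promoter reporter constructs, dosed 24 h. Endpoint serves as background internal-marker control, fit bidirectionally versus DMSO.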

[4] = ATG_DR4_LXR_CIS: Attagene CIS-FACTORIAL HepG2 Assay for human Liver X Receptor (LXR), DR4 submotif (AID 2282929); conditions: HepG2 Attagene DR4 cis-reporter, mRNA transcription; actives raise or lower the signal
Procedure, shortened: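 Fluorescence intensity of labelled reporter cDNA fragments, separated by capillary electrophoresis, gives the signal. HepG2 cells bearing cis-regulated reporter constructs were treated 24 h; activity fitted bidirectionally relative to DMSO negative control.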

[5] = molecular target: Aryl hydrocarbon receptor (Homo sapiens) (UniProt P35869); test: ATG_Ahr_CIS: Attagene CIS-FACTORIAL HepG2 Assay for human Aryl Hydrocarbon Receptor (Ahr) (AID 2282930); conditions: HepG2 AhR cis-factorial reporter transcription; actives raise or lower the signal
Chain of Aryl hydrocarbon receptor (Homo sapiens) (P35869 whole entry, looked up): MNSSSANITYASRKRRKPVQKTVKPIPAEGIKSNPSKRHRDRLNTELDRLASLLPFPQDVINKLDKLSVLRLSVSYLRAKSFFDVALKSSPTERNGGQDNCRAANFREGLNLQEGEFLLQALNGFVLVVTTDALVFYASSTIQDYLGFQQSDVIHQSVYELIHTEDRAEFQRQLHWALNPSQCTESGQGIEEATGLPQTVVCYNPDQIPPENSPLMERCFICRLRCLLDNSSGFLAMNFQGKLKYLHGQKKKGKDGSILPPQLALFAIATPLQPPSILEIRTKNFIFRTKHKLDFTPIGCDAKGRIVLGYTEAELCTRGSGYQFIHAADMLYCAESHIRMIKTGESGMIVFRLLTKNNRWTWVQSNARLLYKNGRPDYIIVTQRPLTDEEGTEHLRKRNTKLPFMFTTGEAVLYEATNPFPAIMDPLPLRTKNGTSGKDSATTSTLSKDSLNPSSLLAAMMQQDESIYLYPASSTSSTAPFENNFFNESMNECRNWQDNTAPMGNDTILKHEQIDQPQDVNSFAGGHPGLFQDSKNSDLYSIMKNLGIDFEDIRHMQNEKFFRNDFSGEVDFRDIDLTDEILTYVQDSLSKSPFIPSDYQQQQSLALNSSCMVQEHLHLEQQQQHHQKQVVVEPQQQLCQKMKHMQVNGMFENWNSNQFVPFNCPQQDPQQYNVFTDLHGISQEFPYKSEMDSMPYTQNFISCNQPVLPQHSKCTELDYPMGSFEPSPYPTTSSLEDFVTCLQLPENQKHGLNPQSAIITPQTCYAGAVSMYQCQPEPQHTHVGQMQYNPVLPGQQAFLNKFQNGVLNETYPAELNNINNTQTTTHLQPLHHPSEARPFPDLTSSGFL
Procedure, shortened: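 HepG2 cells transiently transfected with cis-element-driven multiplexed reporter units; endogenous AhR activity read as reporter mRNA 24 h after dosing, via RT-PCR, 6-FAM labelling, HpaI digestion and capillary electrophoresis. Bidirectional fit relative to DMSO.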

[6] = ATG_AP_1_CIS: Attagene CIS-FACTORIAL HepG2 Assay for human Activator Protein 1 (AP-1) (AID 2282931); conditions: HepG2 Attagene cis-factorial AP-1 reporter mRNA; actives raise or lower the signal
Procedure, shortened: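 Multiplexed HepG2 reporter assay, 24 h dosing. mRNA induction detected by RT-PCR plus capillary electrophoresis. Activity fitted in both directions against DMSO.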

[7] = ATG_AP_2_CIS: Attagene CIS-FACTORIAL HepG2 Assay for human Activator Protein 2 (AP-2) (AID 2282932); conditions: HepG2 AP-2 cis-reporter, Attagene transcription factor profiling; actives raise or lower the signal
Procedure, shortened: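 Read-out: fluorescent reporter mRNA via RT-PCR and capillary electrophoresis, 24 h post-dose in transiently transfected HepG2. Endogenous factors drive cis-promoter reporters; gain or loss of signal fitted bidirectionally against DMSO.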

[8] = molecular target: Retinoic acid receptor alpha (Homo sapiens) (UniProt P10276); test: ATG_DR5_RAR_CIS: Attagene CIS-FACTORIAL HepG2 Assay for human Retinoic Acid Receptor Alpha (RARE), DR5 submotif (AID 2282934); conditions: HepG2 Attagene cis-factorial RARE DR5 reporter, mRNA; actives raise or lower the signal
Chain of Retinoic acid receptor alpha (Homo sapiens) (P10276 whole entry, looked up): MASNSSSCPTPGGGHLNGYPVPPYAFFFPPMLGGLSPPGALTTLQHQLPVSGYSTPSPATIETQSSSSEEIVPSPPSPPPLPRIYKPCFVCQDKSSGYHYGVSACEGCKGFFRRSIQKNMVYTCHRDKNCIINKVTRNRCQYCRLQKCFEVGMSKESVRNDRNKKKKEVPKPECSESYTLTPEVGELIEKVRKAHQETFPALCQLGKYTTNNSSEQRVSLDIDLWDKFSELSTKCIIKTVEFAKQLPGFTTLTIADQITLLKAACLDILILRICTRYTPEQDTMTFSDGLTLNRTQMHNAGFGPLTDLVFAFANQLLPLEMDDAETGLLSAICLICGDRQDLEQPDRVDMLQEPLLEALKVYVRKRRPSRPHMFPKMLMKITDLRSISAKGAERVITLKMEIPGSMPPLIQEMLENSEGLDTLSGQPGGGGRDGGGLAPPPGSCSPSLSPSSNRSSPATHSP
Procedure, shortened: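 HepG2 cells transiently transfected with multiplexed reporter units; DR5 cis-element drives reporter through endogenous transcription factors. After 24 h dosing, reporter mRNA quantified by RT-PCR, fluorescent labeling, HpaI digestion and capillary electrophoresis; bidirectional fitting versus DMSO.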

[9] = molecular target: Transcription factor E2F1 (Homo sapiens) (UniProt Q01094); test: ATG_E2F_CIS: Attagene CIS-FACTORIAL HepG2 Assay for human E2F Transcription Factor 1 (AID 2282935); conditions: HepG2 Attagene cis-reporter, E2F reporter RNA transcripts; actives raise or lower the signal
Chain of Transcription factor E2F1 (Homo sapiens) (Q01094 whole entry, looked up): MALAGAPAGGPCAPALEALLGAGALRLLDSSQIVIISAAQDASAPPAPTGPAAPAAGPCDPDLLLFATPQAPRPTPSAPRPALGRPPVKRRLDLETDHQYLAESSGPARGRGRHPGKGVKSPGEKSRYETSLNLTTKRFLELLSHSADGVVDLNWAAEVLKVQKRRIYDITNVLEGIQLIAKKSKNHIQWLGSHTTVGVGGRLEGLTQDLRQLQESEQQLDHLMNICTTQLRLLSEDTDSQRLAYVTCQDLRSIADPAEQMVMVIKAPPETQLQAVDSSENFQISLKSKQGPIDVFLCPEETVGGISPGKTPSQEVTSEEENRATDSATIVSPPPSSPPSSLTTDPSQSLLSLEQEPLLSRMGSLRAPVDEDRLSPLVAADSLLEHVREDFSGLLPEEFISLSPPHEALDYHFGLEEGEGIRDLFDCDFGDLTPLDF
Procedure, shortened: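 Transient MRTU transfection of HepG2; 24 h compound exposure; RNA → oligo(dT) RT → PCR → FAM label → HpaI cut → CE fluorescence. Gain/loss of signal fit against DMSO.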

[10] = ATG_E_Box_CIS: Attagene CIS-FACTORIAL HepG2 Assay for human Enhancer Box (E-box) (AID 2282936); conditions: HepG2 E-box cis-reporter transcription, actives raise or lower the signal
Procedure, shortened: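 Transiently transfected HepG2, endogenous TF-driven reporters, 24 h dosing. Readout: RT-PCR plus capillary electrophoresis of fluorescent reporter fragments. Gain or loss of signal fitted bidirectionally against DMSO baseline.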

[11] = ATG_M_61_CIS: Attagene CIS-FACTORIAL HepG2 Assay for M61 Transcription Factor (Internal Marker) (AID 2282937); conditions: HepG2 Attagene CIS-FACTORIAL M61 internal marker reporter; actives raise or lower the signal
Procedure, shortened: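 Endogenous transcription factor activity in HepG2 is read through transiently transfected cis-element reporter units. After 24 h dosing, RNA undergoes reverse transcription, PCR and primer extension with 6-FAM before capillary electrophoresis; DMSO-referenced bidirectional fit.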

[12] = ATG_EGR_CIS: Attagene CIS-FACTORIAL HepG2 Assay for human Early Growth Response 1 (EGR1) (AID 2282938); conditions: HepG2 Attagene CIS-FACTORIAL EGR reporter mRNA; actives raise or lower the signal
Procedure, shortened: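 Activity is taken as induction or loss of reporter mRNA versus DMSO, fitted bidirectionally. Transcripts from cis-regulated reporter units in transiently transfected HepG2 were measured after 24 h by RT-PCR with capillary electrophoresis.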

[13] = ATG_M_19_CIS: Attagene CIS-FACTORIAL HepG2 Assay for M19 Transcription Factor (Internal Marker) (AID 2282939); conditions: HepG2 Attagene CIS-FACTORIAL M19 internal marker reporter; actives raise or lower the signal
Procedure, shortened: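 HepG2 cells transiently transfected with cis-regulated multiple reporter transcription units were dosed for 24 h; reporter mRNA was quantified by RT-PCR, 6-FAM primer-extension labelling, HpaI digestion and capillary electrophoresis, with bidirectional fitting against DMSO baseline.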

[14] = ATG_Ets_CIS: Attagene CIS-FACTORIAL HepG2 Assay for human Erythroblast Transformation Specific (ETS) (AID 2282941); conditions: HepG2 ETS cis-reporter transcription, actives raise or lower the signal
Procedure, shortened: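 RT-PCR/capillary electrophoresis fluorescence read-out of reporter mRNA; HepG2 transient multi-reporter transfection; 24 h compound exposure; gain or loss of signal fitted bidirectionally relative to DMSO.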

[15] = ATG_FoxO_CIS: Attagene CIS-FACTORIAL HepG2 Assay for human Forkhead box O (FoxO) (AID 2282943); conditions: HepG2 Attagene cis-reporter, FoxO element, mRNA; actives raise or lower the signal
Procedure, shortened: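 HepG2 cells transiently transfected with cis-element-driven reporter units report endogenous FoxO activity. After 24 h chemical exposure, reporter mRNA quantified by RT-PCR, fluorescent labeling, HpaI digestion and capillary electrophoresis; bidirectional fit versus DMSO.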

[16] = ATG_GATA_CIS: Attagene CIS-FACTORIAL HepG2 Assay for human GATA Binding Protein (AID 2282944); conditions: HepG2 GATA cis-element reporter, Attagene multiplex mRNA; actives raise or lower the signal
Procedure, shortened: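 HepG2 cells transiently transfected with multiplexed cis-element reporter units reflecting endogenous transcription factor activity; reporter mRNA measured after 24 h dosing by RT-PCR, 6-FAM labeling, HpaI digestion and capillary electrophoresis. Bidirectional fitting versus DMSO baseline.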

[17] = ATG_GLI_CIS: Attagene CIS-FACTORIAL HepG2 Assay for human Zinc Finger Protein GLI1 (AID 2282945); conditions: HepG2, Attagene cis-factorial reporter mRNA, GLI element; actives raise or lower the signal
Procedure, shortened: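 Transiently transfected HepG2 cells report endogenous transcription factor activity via cis-element-driven reporter units. After 24 h compound exposure, reporter mRNA was measured by RT-PCR with capillary electrophoresis; bidirectional fitting against DMSO baseline.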

[18] = molecular target: Hepatocyte nuclear factor 3-beta (Homo sapiens) (UniProt Q9Y261); test: ATG_FoxA2_CIS: Attagene CIS-FACTORIAL HepG2 Assay for human Forkhead box A2 (FOXA2) (AID 2282942); conditions: HepG2 cis-reporter transcription factor activity, 24 h; actives raise or lower the signal
Chain of Hepatocyte nuclear factor 3-beta (Homo sapiens) (Q9Y261 whole entry, looked up): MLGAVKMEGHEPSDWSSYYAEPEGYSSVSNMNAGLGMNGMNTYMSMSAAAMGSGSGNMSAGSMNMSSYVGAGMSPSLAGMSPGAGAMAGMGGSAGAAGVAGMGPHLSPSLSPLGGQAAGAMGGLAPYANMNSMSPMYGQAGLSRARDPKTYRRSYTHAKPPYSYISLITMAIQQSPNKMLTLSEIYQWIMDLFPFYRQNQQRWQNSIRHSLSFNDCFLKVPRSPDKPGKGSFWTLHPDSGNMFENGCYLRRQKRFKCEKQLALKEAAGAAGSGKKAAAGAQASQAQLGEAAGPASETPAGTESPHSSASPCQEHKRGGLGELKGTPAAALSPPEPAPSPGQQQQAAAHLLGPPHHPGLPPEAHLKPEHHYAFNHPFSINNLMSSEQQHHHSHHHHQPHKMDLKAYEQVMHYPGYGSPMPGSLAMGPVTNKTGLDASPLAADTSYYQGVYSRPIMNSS
Procedure, shortened: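 Reporter transcript induction is measured by fluorescence after capillary electrophoresis of RT-PCR products from HepG2 cells exposed 24 h. Cis-regulated reporter units report endogenous factor activity; curves fitted both directions against DMSO.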

[19] = ATG_ERE_CIS: Attagene CIS-FACTORIAL HepG2 Assay for Estrogen Response Element (ERE) (AID 2282940); conditions: HepG2 ERE cis-reporter, Attagene RNA transcript; actives raise or lower the signal
Procedure, shortened: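 HepG2 cells transiently transfected with cis-promoter-driven multiplexed reporter transcription units report endogenous TF activity. After 24 h compound exposure, reporter mRNA is quantified by RT-PCR with capillary electrophoresis fluorescence; bidirectional fitting versus DMSO baseline.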

[20] = ATG_BRE_CIS: Attagene CIS-FACTORIAL HepG2 Assay for human Bone Morphogenetic Protein (BMP) Response Element (BRE) (AID 2282933); conditions: HepG2 BMP response element reporter, Attagene transcription factor profiling; actives raise or lower the signal
Procedure, shortened: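 HepG2 cells transiently transfected with multiplexed cis-element reporter units were dosed with chemical for 24 h. Reporter mRNA was measured by RT-PCR with fluorescent labelling, HpaI digestion and capillary electrophoresis; bidirectional fitting relative to DMSO.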

Measured: AC50

N#CSCSC#N
inactive: [1] | [2] | [3] | [4] | [5] | [6] | [7] | [8] | [9] | [10] | [11] | [12] | [13] | [14] | [15] | [16] | [17]

CCCCSP(=O)(SCCCC)SCCCC
active: [3] 39.3 µM | [4] 72.9 µM | [6] 70.1 µM | [9] 58.3 µM | [10] 56.5 µM | [16] 81.2 µM | [17] 79.8 µM
inactive: [1] | [2] | [5] | [7] | [8] | [11] | [12] | [13] | [14] | [18] | [15]

COP(=O)(OC)SCn1c(=O)oc2cc(Cl)cnc21
inactive: [2] | [3] | [5] | [6] | [7] | [9] | [10] | [11] | [12] | [13] | [19] | [14] | [15] | [16] | [17]
active: [1] 18.1 µM | [4] 10.4 µM

Nc1c(Cl)cc([N+](=O)[O-])cc1Cl
active: [1] 35.1 µM | [2] 73.8 µM | [6] 75.2 µM | [20] 36.1 µM | [19] 28.2 µM
inactive: [4] | [5] | [7] | [8] | [9] | [10] | [11] | [12] | [13] | [14] | [15] | [16] | [17]

CN1COCN(Cc2cnc(Cl)s2)C1=N[N+](=O)[O-]
inactive: [1] | [2] | [4] | [5] | [6] | [7] | [20] | [8] | [9] | [10] | [11] | [12] | [13] | [14] | [18] | [15] | [16] | [17]

CCCSP(=O)(OCC)Oc1ccc(Br)cc1Cl (stereo not drawn)
active: [1] 2.33 µM | [2] 1.81 µM | [3] 3.92 µM
inactive: [4] | [5] | [6] | [7] | [20] | [8] | [9] | [10] | [11] | [12] | [13] | [14] | [15] | [16] | [17]

O=[N+]([O-])c1cc(C(F)(F)F)c(Cl)c([N+](=O)[O-])c1Nc1ncc(C(F)(F)F)cc1Cl
active: [2] 7.85 µM | [5] 19.1 µM | [6] 2.7 µM | [9] 9.39 µM | [10] 15.2 µM
inactive: [1] | [2] | [3] | [5] | [6] | [7] | [8] | [9] | [10] | [11] | [12] | [13] | [19] | [14] | [15] | [16] | [17]
